Measured potencies and affinities stand elsewhere. A number with no mark means an inactive call.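 The calls were made as follows: active = compounds whose fitted curve of lowered CTGF expression reaches half effect within a set concentration limit; inconclusive = flat moderate drop in CTGF, or unreliable curve fit; inactive = the rest.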
Test: YAP1 overexpression rescue of CTGF inhibition – DLD1 cells, RT-qPCR, cherry-pick, mechanism study for YAP1 pathway inhibitor project, dose response (AID 1053127)
Conditions: DLD1 YAP1-overexpressing, CTGF mRNA qPCR, 24 h; series mostly up to 26 µM; CTGF fold change (delta-delta-Ct), lower = inhibition: at the top concentration

Question: For `O=C(Cc1ccncc1)N1CCCCN2[C@H](CO)[C@H](c3ccc(C#Cc4ccccc4F)cc3)[C@H]2C1`, which “CTGF fold change (delta-delta-Ct), lower = inhibition” value is on record?
Answer: Its value is 1.12 unspecified.

Question: For `COc1cccc(-c2ccc([C@H]3[C@@H](CO)N4CCCCN(C(=O)Cc5ccncc5)C[C@H]34)cc2)c1`, which “CTGF fold change (delta-delta-Ct), lower = inhibition” value is on record?
Answer: Its value is 1.65 unspecified.

Question: For `O=C(Cc1ccncc1)N1CCCCN2[C@H](C1)[C@@H](c1ccc(C#Cc3ccccc3F)cc1)[C@@H]2CO`, which “CTGF fold change (delta-delta-Ct), lower = inhibition” value is on record?
Answer: The value was 1.19 unspecified.

Question: With `COc1cccc(-c2ccc([C@@H]3[C@@H](CO)N4CCCCN(C(=O)Cc5ccncc5)C[C@H]34)cc2)c1` as the compound, how does the “CTGF fold change (delta-delta-Ct), lower = inhibition” value read?
Answer: The value was 1.2 unspecified.

Question: Which “CTGF fold change (delta-delta-Ct), lower = inhibition” value does the source give for `COc1cccc(-c2ccc([C@@H]3[C@H]4CN(C(=O)Cc5ccncc5)CCCCN4[C@H]3CO)cc2)c1` here?
Answer: Its value is 1.96 unspecified.

Question: Which “CTGF fold change (delta-delta-Ct), lower = inhibition” value does the source give for `COc1cccc(-c2ccc([C@H]3[C@@H](CO)N4CCCCN(C(=O)Cc5ccncc5)C[C@@H]34)cc2)c1` here?
Answer: The value was 1.26 unspecified.

Question: For `O=C(Cc1ccncc1)N1CCCCN2[C@@H](CO)[C@H](c3ccc(C#Cc4ccccc4F)cc3)[C@@H]2C1`, which “CTGF fold change (delta-delta-Ct), lower = inhibition” value is on record?
Answer: The value was 0.964 unspecified.

Question: With `O=C(Cc1ccncc1)N1CCCCN2[C@@H](CO)[C@@H](c3ccc(C#Cc4ccccc4F)cc3)[C@@H]2C1` as the compound, how does the “CTGF fold change (delta-delta-Ct), lower = inhibition” value read?
Answer: The value was 0.849 unspecified [at 23.5 µM].

Question: With `COc1cccc(-c2ccc([C@H]3[C@H](CO)N4CCCCN(C(=O)Cc5ccncc5)C[C@@H]34)cc2)c1` as the compound, how does the “CTGF fold change (delta-delta-Ct), lower = inhibition” value read?
Answer: Its value is 1.02 unspecified.

Question: For `COc1cccc(-c2ccc([C@@H]3[C@H](CO)N4CCCCN(C(=O)Cc5ccncc5)C[C@@H]34)cc2)c1`, which “CTGF fold change (delta-delta-Ct), lower = inhibition” value is on record?
Answer: The value was 0.988 unspecified.

From PubChem BioAssay AID1053127 (Broad Institute, 2014)
